High-throughput results as filed in PubChem.
esBAF inh: blocks esBAF chromatin remodeling in mouse ES cells; reporter increase, % at 12.5 µM; 2% of 350,000 active; Bmi1-luciferase knock-in reporter, 24 h; 100% = twice the neutral-well signal; in the data active = activation above about 40%; inconclusive = no clear call, values can overlap the other calls;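 also: 0% = median of the plate's neutral control wells and 100% = double that signal; a rise in the Bmi1 reporter signal indicates esBAF inhibition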
MITF TRPM1 HTS: increases MITF-driven TRPM1 promoter luciferase signal. 0.75% of 300,000 active. SK-MEL-5 TRPM1-promoter luciferase, 24 h; % of positive control, neutral wells = 0. activation, % at 12.5 µM. AID 588334;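 active = mean activation of at least 80% with every replicate also reaching 80%; inconclusive = mean reaches 80% but some replicate falls short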;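 also: 0% = neutral control wells and 100% = parthenolide positive control wells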
Vif inh: inhibitors of HIV Vif; AID 602346; HEK293T cells, Vif self-association by quenched fluorescence, imaging, 24 h; inhibition, % at 7.49 µM; 0.35% of 340,000 active; in the data active = inhibition above about 50%, passing the limit was not always enough; inconclusive = no clear call, values can overlap the other calls; inactive = below about 31%
Glyco luc inh: N-linked glycosylation inhibition. D54 ERlucT glycosylation luciferase reporter, 24 h; percent of 100 nM tunicamycin response. reporter increase, % at 12.5 µM. 0.23% of 360,000 active. AID 588692;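 active = mean luciferase reporter signal, scaled so untreated is 0 and the glycosylation-blocking control 100, at or above a set limit in every replicate; inconclusive = mean reaches the limit but not every replicate does; inactive = mean below the limit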;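 also: luciferase carries N-glycosylation sites so blocking glycosylation raises the light; 0% = median of neutral control wells and 100% = median of 100 nM tunicamycin wells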
Wnt act: activators of Wnt/beta-catenin signaling; Wnt/beta-catenin reporter cell assay, activator, plate reader; activation, % at 9.35 µM; 1.2% of 300,000 active; AID 743398; in the data active = activation above about 30%, passing the limit was not always enough; inconclusive = no clear call, values can overlap the other calls;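 also: 0% = neutral control wells and 100% = positive control wells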
PvdQ acylase: P. aeruginosa PvdQ acylase inhibition | purified PvdQ acylase, fluorescence plate reader | inhibition, % at 10 µM | 0.063% of 340,000 active | AID 488965; in the data active = inhibition above about 30%, passing the limit was not always enough; inconclusive = no clear call, values can overlap the other calls;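 also: 0% = vehicle neutral wells and 100% = reference inhibitor wells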
* marks the source's active call; other numbers are inactive results; ? = inconclusive; / = no result shown. This is a sample that favours compounds with a hit; in the whole collection about 2.9% have one here.

SMILES	esBAF inh	MITF TRPM1 HTS	Vif inh	Glyco luc inh	Wnt act	PvdQ acylase
C[C@@H]1CN([C@@H](C)CO)C(=O)c2c(c3ccccc3n2C)-c2ccccc2CO[C@H]1CN(C)S(=O)(=O)Cc1ccccc1	4.2	/	/	/	/	/
Cc1ccsc1/C=N/N1CCN(c2ccccc2)CC1	48.5*	62.5	/	0.7	18.6	0.1
CCOC(=O)c1sc(NC(C)=O)cc1C	-1.1	1.0	4.9	0.2	1.7	12.5
Cc1ccc(-n2c(C)csc2=N)cc1	35.5	58.8	1.1	-3.6	/	15.2
C[C@H]1CN([C@@H](C)CO)C(=O)c2cc(NC(=O)Nc3ccc4c(c3)OCO4)ccc2O[C@H]1CN(C)C(=O)NC1CCCCC1	-4.9	/	/	/	/	/
O=C(Nc1ccon1)c1ccc(Cl)s1	25.0	0.1	/	-0.9	/	18.9
Cc1ccc(S(=O)(=O)N(C)C[C@H]2Oc3ccc(NC(=O)CCCN(C)C)cc3CC(=O)N([C@H](C)CO)C[C@H]2C)cc1	6.0	/	/	/	/	/
O=C1c2ccccc2C(=O)N1CCC1=CCCCC1	54.2*	31.1	-10.8	-0.5	/	-12.1
O=[N+]([O-])c1ccccc1/C=N/OCc1ccccc1	64.6*	101.1*	7.1	-1.6	24.2	0.3
O=C1SC(SC(=Nc2ccccc2)Nc2ccccc2)C(=O)N1c1ccccc1 (stereo unspecified)	/	35.7	-3.6	0.0	48.5*	-15.8
Cc1occc1C(=O)Nc1sc2c(c1C(N)=O)CCCCC2	47.2*	69.1	-5.3	1.7	/	1.9
COc1cc(-c2cc(=O)c3c(O)c(OC)c(OC)cc3o2)cc(OC)c1O	-4.1	-5.3	89.0*	13.5	-0.9	-11.8
O=C(NCc1cccc(Cl)c1)C1Cc2c(-c3cccc(F)c3)ccnc2O1 (stereo unspecified)	-4.5	/	-3.9	2.0	-0.4	/
Nc1c(C(=O)O)cnc2nc(N3CCOCC3)nn12	/	-6.8	-1.1	3.9	/	-4.2
Nn1c(Nc2ccccc2)nc2ccccc21	64.5*	63.9	1.0	-0.3	/	2.1
Cc1ccc(S(=O)(=O)N(C)C[C@H]2Oc3c(NC(=O)Nc4c(C)noc4C)cccc3C(=O)N([C@@H](C)CO)C[C@H]2C)cc1	-5.0	/	/	/	/	/
C[C@@H](NC(=O)C[C@@H]1C=C[C@H](NC(=O)Nc2ccc3c(c2)OCO3)[C@@H](CO)O1)c1ccccc1	1.1	/	/	/	/	/
CC(C)Oc1ccc2c(=O)c(-c3ccccc3)coc2c1	35.0	78.1	-1.0	-9.7	55.7*	-2.8
N#C/C(=C/c1ccc(N2CCCCCC2)o1)c1cccc(F)c1	29.8	85.6*	-3.8	14.3	/	-8.8
C[C@@H]1CN([C@H](C)CO)C(=O)c2cc(NC(=O)NC3CCCCC3)ccc2O[C@@H]1CN(C)Cc1ccc(Cl)c(Cl)c1	0.6	/	/	/	/	/
CN1CCN(CC(=O)Nc2cc(N(C)C)nc3ccccc23)CC1	-2.4	-0.4	0.4	43.8*	0.6	-5.8
Cc1ccc(C(=O)O/N=C(\N)c2cccc([N+](=O)[O-])c2)cc1	39.9	94.1*	-5.5	-7.1	-1.6	-4.9
CN1CCc2c(sc(NC(=O)C3COc4ccccc4O3)c2C(N)=O)C1 (stereo unspecified)	34.5	24.7	-1.3	-3.7	4.4	6.3
COc1ccc2nc3ccccc3nc2c1	41.6*	93.0*	-1.2	13.4	-1.8	-10.2
CN(C)c1cccc(C(=O)Nc2nc3ccccc3[nH]2)c1	-43.6	10.1	-3.5	-15.3	-5.0	-6.3
SMILES	esBAF inh	MITF TRPM1 HTS	Vif inh	Glyco luc inh	Wnt act	PvdQ acylase
O=C(NCc1ccccn1)Nc1ccc(Cl)cc1Cl	/	53.4	-8.0	2.3	14.5	3.7
COc1ccc(NC(=O)Nc2cccc3c2O[C@@H](CN(C)S(=O)(=O)c2cccs2)[C@@H](C)CN([C@@H](C)CO)C3=O)cc1	11.7	/	/	/	/	/
CCCNC(=O)Nc1ccc2c(c1)C(=O)N(C)C[C@@H](OC)[C@@H](C)CN(CCC(F)(F)F)[C@H](C)CO2	-0.6	/	/	/	/	/
CO[C@@H]1CN(C)C(=O)c2ccc(NC(=O)NC3CCCCC3)cc2OC[C@@H](C)N(CC2CC2)C[C@H]1C	-2.6	/	/	/	/	/
Cc1ccc(-c2ccnc3c(Cl)c(C)nn23)cc1	14.5	-9.8	-8.3	-1.5	0.3	-10.3
Cc1ccccc1Nc1nnc(SCC2CCCCO2)s1 (stereo unspecified)	15.6	12.8	10.0	-8.6	50.2*	-2.3
CNc1cc(NS(=O)(=O)c2ccc(N)cc2)nc(NC)n1	-8.4	11.0	53.2*	2.1	1.9	8.4
Cc1cc(Nc2ccccc2)n(C(=O)c2ccc(Cl)cc2)n1	52.9*	13.7	-6.6	-0.2	/	-13.5
COc1ccc(CNC(=O)c2ccc(C(C)C)cc2)cc1	/	103.7*	-3.9	-5.2	13.6	-0.1
Cc1ccc(OCc2nc(-c3cccnc3)no2)cc1C	36.7*	61.1	-2.1	-0.9	-0.5	-4.3
Cc1ccc(S(=O)(=O)NCC[C@@H]2CC[C@@H](NC(=O)c3cnccn3)[C@@H](CO)O2)cc1	-5.3	/	/	/	/	/
Cc1ccc(S(=O)(=O)NC(=O)Nc2ccc(F)c(F)c2)cc1	-0.8	11.0	9.5	1.3	0.4	-1.1
O=C(Nc1ccc(C(=O)c2ccccc2)cc1)c1ccccc1	61.0*	126.9*	-3.1	-4.1	50.5*	-10.2
CC(OC(=O)c1c[nH]c2ccccc12)C(=O)N1CCCC1 (stereo unspecified)	7.4	6.6	63.8*	0.0	-3.6	-14.6
Nc1c(C(=O)Nc2ccc(F)cc2)sc(=S)n1-c1ccccc1F	53.9*	50.7	19.0	-0.1	5.2	9.1
CCCCSc1nn[nH]n1	-1.3	-2.8	52.0*	1.0	-1.5	7.2
COc1ccc2nc(Nc3ccccc3OC)sc2c1	/	52.6	-2.9	-13.7	48.1*	10.6
c1ccc(OCc2nc(-c3ccccc3)no2)cc1	67.9*	101.7*	/	1.5	77.9*	-5.4
O=C(C[C@H]1C=C[C@H](NC(=O)Nc2ccc(C(F)(F)F)cc2)[C@H](CO)O1)NCCN1CCCC1	-4.4	/	/	/	/	/
Cc1ccc(C)c(OCC(=O)O/N=C(\N)c2ccccn2)c1	72.1*	95.7*	14.6	-6.3	45.4*	-17.0
Cc1ccc(C)c(C(=O)COC(=O)c2ccc(C)c(S(=O)(=O)N3CCOCC3)c2)c1	3.7	1.6	58.9*	0.1	-2.5	-4.6
CC(=O)Nc1ccc(SCC(=O)NC(=O)c2ccc(S(=O)(=O)N(C)C)cc2)cc1	7.4	-9.2	83.2*	4.0	4.8	-10.0
O=C(CSC1=Nc2ccccc2C2CC=NN12)Nc1ccc2c(c1)OCO2 (stereo unspecified)	-3.8	-2.1	-0.6	1.6	-0.2	-1.7
O=C(C[C@H]1CC[C@@H](NC(=O)Nc2cc(F)ccc2F)[C@H](CO)O1)NCc1ccncn1	0.7	/	/	/	/	/
Cc1ccc(S(=O)(=O)N(C)C[C@@H]2Oc3ccc(NC(=O)Nc4cccc5ccccc45)cc3C(=O)N([C@@H](C)CO)C[C@@H]2C)cc1	-19.0	/	/	/	/	/
CC1CCN(c2cc(C#N)c(C#N)cc2[N+](=O)[O-])CC1	3.0	12.2	90.5*	-0.5	/	-13.9
C/C(=C\c1ccc(N)cc1)c1nc2ccccc2[nH]1	63.7*	?	-8.9	-3.3	1.9	7.2
NC(=O)C1CCN(c2nc(-c3cccc(N)c3)cs2)CC1	80.7*	52.3	0.8	4.1	8.6	-5.3
C[C@@H]1CN([C@@H](C)CO)C(=O)c2cc(C#C[C@@H](C)O)cnc2O[C@@H]1CN(C)CC1CCOCC1	4.8	/	/	/	/	/
